Laboratory results reported in PubChem BioAssay AID1159580 (chemical genetic matrix, 2015).
Several values for one entry are separate records, joined by “and”; a condition that tells them apart may be missing. Identical values can stand only once. Among all 5,500 compounds or so, about 2,000 (36%) were called active. About 18% were inconclusive and are not listed. Rule as the data show it: active = normalized growth mostly below about 0.91 (no sharp cut-off); inconclusive = no clear call, values can overlap the other calls; inactive = mostly above about 0.92. The list shows a part of the results. A structure can be active in one record and inactive in another.

Test: chemical genetic growth profiling, strain panel (AID 1159580);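 also: tested at 20 µM; growth read once vehicle control cultures reached saturation at 30 °C; 1 = growth at the plate median or of vehicle wells; lower values mean less growth of the strain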
Conditions: S. cerevisiae deletion strains, growth OD
[1] = locus YCL061C, strain MRC1, stronger effect = lower value
[2] = locus YHR030C, strain SLT2, stronger effect = lower value
[3] = locus YJL187C, strain SWE1, stronger effect = lower value

Measured: normalized growth

NCCOB(c1ccccc1)c1ccccc1
0.694 (active) and 0.939 (inactive): locus YLR027C, strain aat2, stronger effect = lower value
0.892 (active) and 0.987 (inactive): locus YAL030W, strain snc1, stronger effect = lower value
0.879 (active) and 0.913 (inactive): locus YCL011C, strain gbp2, stronger effect = lower value
inactive: locus YAL021C, strain ccr4, stronger effect = lower value 0.936 and 0.969 | locus YBR023C, strain chs3, stronger effect = lower value 0.925 and 0.92 | locus YBR171W, strain sec66, stronger effect = lower value 0.968 and 0.998 | locus YBR231C, strain swc5, stronger effect = lower value 1.03 and 1 | locus YCL016C, strain dcc1, stronger effect = lower value 1.01 and 0.977 | locus YDL005C, strain med2, stronger effect = lower value 1 and 1.03 | locus YDL040C, strain nat1, stronger effect = lower value 1.01 and 1.02 | locus YDR069C, strain doa4, stronger effect = lower value 1.02 and 1.01 | locus YDR137W, strain rgp1, stronger effect = lower value 0.997 and 0.987 | locus YDR159W, strain sac3, stronger effect = lower value 1.03 and 1.06 | locus YDR195W, strain ref2 1.11 and 1.07 | locus YDR297W, strain sur2, stronger effect = lower value 1.01 and 0.979 | locus YDR335W, strain msn5, stronger effect = lower value 1 and 0.991 | locus YEL003W, strain gim4, stronger effect = lower value 1.02 and 0.999 | locus YEL037C, strain rad23, stronger effect = lower value 1.01 | locus YEL061C, strain CIN8 (second series), stronger effect = lower value 1.01 | locus YER016W, strain bim1, stronger effect = lower value 1.02 | locus YER111C, strain swi4, stronger effect = lower value 1.02 and 1.01 | locus YGL167C, strain pmr1, stronger effect = lower value 1.04 and 1.05 | locus YGL173C, strain kem1, stronger effect = lower value 0.927 and 0.93 | locus YHR142W, strain chs7, stronger effect = lower value 0.882 and 0.977 | locus YJL129C, strain trk1, stronger effect = lower value 0.965 and 0.979 | locus YLL001W, strain dnm1, stronger effect = lower value 0.995 and 0.946 | locus YLR320W, strain mms22, stronger effect = lower value 0.973 and 1 | locus YLR384C, strain iki3, stronger effect = lower value 1.02 | locus YML120C, strain ndi1, stronger effect = lower value 0.961 and 0.993 | locus YMR205C, strain PFK2, stronger effect = lower value 0.937 and 0.943 | locus YNL322C, strain KRE1 (second series), stronger effect = lower value 1.04 and 1.03 | locus YOR001W, strain rrp6, stronger effect = lower value 0.947 and 1 | locus YOR080W, strain dia2, stronger effect = lower value 1.02 | locus YOR270C, strain vph1, stronger effect = lower value 0.934 and 0.992 | locus YOR290C, strain snf2, stronger effect = lower value 0.895 and 0.926 | locus YPL078C, strain atp4, stronger effect = lower value 0.967 and 0.972 | locus YPL240C, strain hsp82, stronger effect = lower value 1.02 and 0.932
0.868 (active) and 0.944 (inactive): locus YLL041C, strain sdh2, stronger effect = lower value
active: locus YAL026C, strain drs2, stronger effect = lower value 0.153 and 0.218 | locus YBL061C, strain skt5, stronger effect = lower value 0.578 and 0.786 | locus YBR009C, strain hhf1, stronger effect = lower value 0.758 and 0.788 | locus YBR279W, strain paf1, stronger effect = lower value 0.46 and 0.808 | [1] 0.827 and 0.759 | locus YCL069W, strain vba3, stronger effect = lower value 0.437 and 0.312 | locus YCR088W, strain abp1, stronger effect = lower value 0.604 and 0.524 | locus YDR001C, strain nth1, stronger effect = lower value 0.651 and 0.789 | locus YDR334W, strain swr1, stronger effect = lower value 0.472 and 0.793 | locus YDR392W, strain spt3, stronger effect = lower value 0.423 and 0.451 | locus YER015W, strain faa2, stronger effect = lower value 0.528 and 0.733 | locus YFR010W, strain ubp6, stronger effect = lower value 0.351 and 0.387 | locus YGL227W, strain vid30, stronger effect = lower value 0.602 and 0.427 | locus YGL240W, strain doc1, stronger effect = lower value 0.822 and 0.865 | locus YGL253W, strain hxk2, stronger effect = lower value 0.468 and 0.384 | locus YHR013C, strain ard1, stronger effect = lower value 0.432 and 0.49 | locus YHR027C, strain rpn1, stronger effect = lower value 0.799 and 0.766 | [2] 0.106 | locus YHR079C, strain IRE1, stronger effect = lower value 0.11 | locus YJL092W, strain hpr5, stronger effect = lower value 0.334 and 0.399 | locus YJL095W, strain BCK1, stronger effect = lower value 0.106 | locus YJL115W, strain asf1, stronger effect = lower value 0.85 and 0.877 | locus YJL154C, strain vps35, stronger effect = lower value 0.454 and 0.657 | locus YJL164C, strain tpk1, stronger effect = lower value 0.824 and 0.786 | locus YJL166W, strain qcr8, stronger effect = lower value 0.841 and 0.839 | [3] 0.798 | locus YJR066W, strain TOR1, stronger effect = lower value 0.00283 | locus YKL160W, strain elf1, stronger effect = lower value 0.717 and 0.751 | locus YKR026C, strain gcn3, stronger effect = lower value 0.381 and 0.353 | locus YKR091W, strain srl3, stronger effect = lower value 0.357 and 0.316 | locus YLR113W, strain HOG1, stronger effect = lower value 0.141 | locus YLR221C, strain rsa3, stronger effect = lower value 0.372 and 0.709 | locus YLR258W, strain gsy2, stronger effect = lower value 0.578 and 0.778 | locus YLR342W, strain FKS1, stronger effect = lower value 0.841 and 0.823 | locus YLR357W, strain rsc2, stronger effect = lower value 0.629 | locus YLR370C, strain arc18, stronger effect = lower value 0.44 and 0.485 | locus YMR058W, strain fet3, stronger effect = lower value 0.167 and 0.157 | locus YMR125W, strain sto1, stronger effect = lower value 0.759 and 0.824 | locus YMR129W, stronger effect = lower value 0.507 and 0.306 | locus YMR231W, strain pep5, stronger effect = lower value 0.247 and 0.309 | locus YNL071W, strain lat1, stronger effect = lower value 0.248 and 0.315 | locus YNL183C, strain NPR1, stronger effect = lower value 0.000102 | locus YNL209W, strain ssb2, stronger effect = lower value 0.699 and 0.694 | locus YNL248C, strain rpa49, stronger effect = lower value 0.693 and 0.758 | locus YNR049C, strain mso1, stronger effect = lower value 0.585 and 0.756 | locus YOR070C, strain gyp1, stronger effect = lower value 0.657 and 0.767 | locus YOR083W, strain WHI5, stronger effect = lower value 0.202 and 0.184 | locus YOR106W, strain vam3, stronger effect = lower value 0.688 and 0.741 | locus YOR231W, strain MKK1, stronger effect = lower value 0.0985 | locus YOR265W, strain rbl2, stronger effect = lower value 0.79 and 0.861 | locus YPL051W, strain arl3, stronger effect = lower value 0.622 and 0.599 | locus YPL256C, strain CLN2, stronger effect = lower value 0.118
0.815 (active) and 0.926 (inactive): locus YER155C, strain BEM2 (second series), stronger effect = lower value
0.887 (active) and 0.923 (inactive): locus YJL095W, strain BCK1 (second series), stronger effect = lower value
0.891 (inactive) and 0.792 (active): locus YPL106C, strain sse1, stronger effect = lower value
0.923 (inactive) and 0.845 (active): locus YLR262C, strain YPT6 (second series), stronger effect = lower value
0.836 (active) and 0.998 (inactive): locus YLL026W, stronger effect = lower value

CC(=O)c1ccc(-c2ccc(Cl)c(Cl)c2)o1
inactive: locus YGR229C, strain SMI1, stronger effect = lower value 0.956 | locus YLR058C, strain SHM2 (second series), stronger effect = lower value 0.994 | locus YNL322C, strain KRE1, stronger effect = lower value 0.99
active: locus YAL013W, strain DEP1, stronger effect = lower value 0.803 | locus YBR229C, strain ROT2, stronger effect = lower value 0.825 | [1] 0.776 | locus YDL101C, strain DUN1, stronger effect = lower value 0.661 | locus YDL134C, strain PPH21, stronger effect = lower value 0.428 | locus YEL061C, strain CIN8, stronger effect = lower value 0.445 | locus YGR078C, strain PAC10, stronger effect = lower value 0.863 | [2] 0.0914 | locus YHR087W, strain rtc3, stronger effect = lower value 0.816 | [3] 0.807 | locus YJR043C, strain POL32, stronger effect = lower value 0.8 | locus YJR075W, strain HOC1, stronger effect = lower value 0.787 | locus YLR039C, strain RIC1, stronger effect = lower value 0.207 | locus YLR085C, strain ARP6, stronger effect = lower value 0.112 | locus YLR262C, strain YPT6, stronger effect = lower value 0.264 | locus YML094W, strain GIM5, stronger effect = lower value 0.633 | locus YMR219W, strain ESC1, stronger effect = lower value 0.877 | locus YMR263W, strain SAP30, stronger effect = lower value 0.629 | locus YNL128W, strain TEP1, stronger effect = lower value 0.82 | locus YNL153C, strain GIM3, stronger effect = lower value 0.838 | locus YNL298W, strain CLA4 (second series), stronger effect = lower value 0.373 | locus YNR030W, strain Alg12, stronger effect = lower value 0.483 | locus YOL006C, strain TOP1, stronger effect = lower value 0.15 | locus YPL055C, strain LGE1, stronger effect = lower value 0.747 | locus YPL241C, strain CIN2, stronger effect = lower value 0.365 | locus YPR135W, strain CTF4, stronger effect = lower value 0.213
